Experimental findings from PubChem BioAssay (NCATS) are described below.

Values joined by “and” are separate entries in the source; they are usually repeats but may differ in a detail not shown here. Equal entries are not always repeated. Inconclusive results are not listed. A number with no mark means an inactive call. Active and inactive are the calls of the source. Calls follow the shape of the dose curve; as a rule, active = well fitted activation curve with a large enough effect; inconclusive = small, poorly fitted or top-dose-only effect; inactive = no such curve, though single readings can be large or run the other way.
Potency is read from the fitted curve at half-maximal effect.

Cellular tumor antigen p53 (Homo sapiens), sequence (P04637 whole entry, looked up): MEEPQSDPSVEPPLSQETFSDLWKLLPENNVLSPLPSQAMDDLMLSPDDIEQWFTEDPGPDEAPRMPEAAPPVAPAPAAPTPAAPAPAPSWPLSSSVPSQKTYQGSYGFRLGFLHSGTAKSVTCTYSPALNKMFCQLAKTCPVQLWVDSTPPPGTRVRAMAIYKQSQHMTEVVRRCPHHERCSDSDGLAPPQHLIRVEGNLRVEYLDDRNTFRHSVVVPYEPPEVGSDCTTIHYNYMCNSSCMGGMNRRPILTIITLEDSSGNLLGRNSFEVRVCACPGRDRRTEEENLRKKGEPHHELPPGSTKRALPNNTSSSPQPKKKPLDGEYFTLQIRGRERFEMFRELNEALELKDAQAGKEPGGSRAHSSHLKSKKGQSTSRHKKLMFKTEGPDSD

This experiment concerns the target Cellular tumor antigen p53 (Homo sapiens) (UniProt P04637). The experiment can be described thus: Primary qHTS for small molecule compounds that upregulate eGFP-tagged delta133p53alpha (in N-terminal) cells. (AID 2060322). Also: nearly all actives have a fitted effect of over 75% in size.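 As to activation: cells pre-induced with doxycycline then dosed without doxycycline; series mostly up to about 56 µM; 0% = DMSO vehicle and 100% = reference activator.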 The settings on record: NCI-H358 eGFP-delta133p53alpha fluorescence, 24 h; activation: active compounds read high. The essentials: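 NCI-H358 cells pre-induced 24 h with 10 ng/ml doxycycline for eGFP-delta133p53alpha, plated dox-free and exposed 24 h at 37C to titrated compounds. Fixed, Hoechst-stained; gated GFP peak intensity by laser scanning cytometry, normalized to DMSO (0%) and 57.5 uM 5-azacytidine (100%).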
A general note: In qHTS, concentration-response curves come from the screen itself.
`CCCCCCCCCCCCCCCC(=O)O`: the activation is -13.4%.

With `Cn1cc(C2=C(c3cn(CCCN)c4ccccc34)C(=O)NC2=O)c2ccccc21`, the Potency was 24.3 µM (active).

Consider `CC[C@@H]([C@H](C)O)n1ncn(-c2ccc(N3CCN(c4ccc(OC[C@@H]5CO[C@@](Cn6cncn6)(c6ccc(F)cc6F)C5)cc4)CC3)cc2)c1=O`, for which the activation is 22.6%.

For `Clc1ccc(-c2nc3sccn3c2C=NOCc2ccc(Cl)c(Cl)c2)cc1`, the activation is -15.4%.

In the case of `COc1ccc(-c2oc3c(CC=C(C)C)c(OC4O[C@H](CO)[C@@H](O)[C@H](O)[C@@H]4O)cc(O)c3c(=O)c2OC2O[C@@H](C)[C@H](O)[C@@H](O)[C@@H]2O)cc1` (some centres not stated), the activation was -27.6%.

As to `COc1cc(N)c(Cl)cc1C(=O)NC1CCN(Cc2ccccc2)CC1`, the activation was 17.6%.

For `CC(C)(C)c1[nH]cnc1C=c1[nH]c(=O)c(=Cc2ccccc2)[nH]c1=O`, the activation was -1.26%.

For the compound `COc1cccc(N(C)C(=S)Oc2ccc3c(c2)CCCC3)n1`, the activation was 25.4% and -4.03%.

On to `CC(=O)OCC[N+](C)(C)C`, for which the activation is 15.3%.

For `CCCCN(CCN(CCCC)C(=O)N1CCOCC1)C(=O)N1CCOCC1`, the activation was -21.8%.

Take `CO[C@H]1C=CO[C@@]2(C)Oc3c(C)c(O)c4c(O)c(c(C=NN5CCN(C)CC5)c(O)c4c3C2=O)NC(=O)C(C)=CC=C[C@H](C)[C@H](O)[C@@H](C)[C@@H](O)[C@@H](C)[C@H](OC(C)=O)[C@H]1C`: the activation is 3.33%.

As to `N=C1SC(=Cc2ccc(-c3ccc4c(c3)C(=O)NC4=O)o2)C(=O)N1c1ccc(Br)cc1`, the activation is 54.1%.
